# Test results reported in the supplement of paper PMC6555819.
# System: VDR:RXRa (NR concentration 270 nM, RXRa partner concentration 90 nM)
# Assay: PBM binding z-score (relative to random genomic background probes); higher = stronger binding; sequences stand for … in GC…GCGATTGACAGCGTAGAATGAAGG
# Experimental: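 Protein-binding microarray (Agilent 4x180K custom design, double-stranded 60-nt probes: 5' GC cap, 34-nt variable region, 24-nt constant primer region; full probe sequence given). Purified or IVT nuclear receptor:RXRα heterodimers (3:1 NR:RXRα, mostly 270:90 nM) or homodimers were incubated for 1 h in PBS with 2% milk and no ligand, then detected with Alexa488 antibodies. Fluorescence from o1-orientation probes (~5 replicates averaged) was converted to z-scores against 500 random hg19 background probes. Variable regions are seed direct-repeat (DR0–DR5) sites, all their single-nucleotide variants and half-site ablations.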
row,Sequence,PBM binding z-score
1,GCGAGTGGGGCAAAGCAGGTTACCATAAGGTTGG,0.296
2,AGATCGAGGGCACGCTGAGTTGATAGCAGAGTAG,1.85
3,CAAACTTGGTCACGAAAGGTCAAAGTCGAATGAC,5.37
4,TAGCCTAGGTCATTGGGCCAGCATAGTACGCATC,2.14
5,GGAACGAGGGCAAATTGATAGCAGAGTTTGATGG,0.922
6,CCGACTGGGGCATAAGATTACCATAAGCCAGCCC,-0.534
7,CCTCGGAGGACAGAAGGTCAGAGGTGTCCGCTTT,1.24
8,GCTTCTAGATCAAGGTTAAGAAAGACTAAGCTAA,0.384
9,AATATAGGGTCACTAGGCCAGAGTAGGTACGAAT,4.06
10,CGAACTTGGTCATTGACAGGACAGTGAATAGTAA,0.0642
11,CAAACTAGGTCACCGGAAGGTCAGAGTCCGCATG,4.86
12,ATCGAAAGGTCGAGGTGAGTATAGAGAAAGGGAA,2.69
13,CAAACTAGGTTAAGAGGTCAAAGTCCGCTTCCCG,5.21
14,TAGCCTAGGGCAGATCGGGCCAGTATACGCTATA,-0.562
15,CGTCAAAGTTCAAATAAGGTAACGTAAAGCACGC,4.74
16,CGTCCAAGGTAAAAGGTCAGTGAAGAGATGACGG,2.93
17,AGAATGAGGTTATACTTAGATCAGGGAAGAAAGT,1.41
18,AGAATGAGGTTAAGATCAGAGAAACAGAATACAT,1.11
19,CGTCCAAGGTCTGAGAGGTCAGTGAATGCCGAGT,3.29
20,TAGCCTAGGTCATGGGGGCCAGTATAGTGTCGGC,5.43

row,Sequence,PBM binding z-score
1,CCTACAGGGCCATTCAGAGGTCATTGATCATATG,4.57
2,GCTGGTTGGTCAGTAAAAGGTCACACACCGGTCG,4.02
3,CCTCGCAGGCCAGGGTCACTCAAGCATTTCGCTT,2.41
4,TAGCCTAGGTCATTGGCCAGTATACCACGCGAAC,2.18
5,CCGGCTGGGGCAAGGTTACCATAACGCACAGCCA,-0.269
6,CAACCTAGGTCACAGAGGTCAAAGTCCGTGCGTA,8.21
7,GCTGCTAGGTCAACTGATGGGCAGCTAAAGCTCG,1.09
8,CGAGACAGGTGAAAGGTAACTCAGTCTGGTACGC,0.633
9,CAAACTAGGTCACGAAAGGTAAAAGTCGAATGAC,3.25
10,TTACCAAGGTTAGCTGAGGTCGTTGATCCAACTC,5.09
11,GCTATTAGTTGAAAGCGCAACCGAATGATTCTCG,-0.272
12,AGAACGACGGCAATGAGTTGATAGCACGGGTGGC,-0.0161
13,TTTATTAGTTGAAGGGCAACCGACGAGTCCGTTT,1.17
14,ATATGTAGGTTATCGGGGCATTCAGTTTGCGCAT,2.27
15,ACTAGTTGGTCAGATGAGGTCACACACAATTCGG,4.58
16,TCAGATAGGTGAAGGTAACTCAGGTACGCAGTCG,0.796
17,CGTCAAAGTTCAAGGTAACGTATCAGAAAGCAGC,3.97
18,ACTCGGAGGACAAAGGTCAGAGGTACGCCAGTGA,3.52
19,CCTATTAGTTGACCATAAGGCCAACCGAAGCTCG,0.724
20,CGAACTAGGTCAGAACAGGGCAGTGAAGGATGAT,0.903
